Screening data deposited in PubChem BioAssay by National Center for Advancing Translational Sciences (NCATS).
Only some compounds are listed: those with a hit (about 21% of all), similar ones and a draw of the others.
Pf growth 48h = inhibits P. falciparum growth in the first generation, 48 h; P. falciparum luciferase growth in erythrocytes, 48 h; Potency, µM (highest dose often 28.7 µM), inactives show at the top dose activity change, negative = inhibition, hits mostly inhibitors; 310,000 compounds, 5.9% hits; AID 504832; also: potency is read from the fitted curve at half-maximal effect; % is scaled to controls: 0 for no effect and ±100 for the full control effect
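In quantitative HTS format, infected erythrocytes bearing luciferase-reporter parasites were treated for a single generation at 37 C. Luminescence after adding detection reagent served as the growth measure.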
Shiga toxin inh = inhibitors of Shiga toxin in Vero cells; Vero cells, Shiga toxin protein synthesis inhibition reporter; inhibition, % at 38.7 µM; 290,000 compounds, 9.2% hits; AID 2315; in the data active = inhibition mostly above about 28%, no sharp cut-off; inactive = mostly below about 43%; also: 0% is about no effect
AMA1 RON2 block = AMA1-RON2 (P. falciparum) interaction inhibition | AlphaScreen AMA1-biotinylated RON2 peptide binding | Potency, µM (titrated, usually from 58.2 µM), without a hit: top-dose activity change, negative = inhibition, usual class: inhibitors | 360,000 compounds, 0.2% hits;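 also: potency is read from the fitted curve at half-maximal effect; 0% = vehicle wells and -100% = peptide control; nearly all actives have a fitted effect of over 45% in size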
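AMA1 (3D7) with his tag at 25 nM final met compounds first, then biotinylated RON2 peptide at 25 nM; detection used donor plus acceptor beads, 10 µg/mL apiece, read by AlphaScreen after 30 min at room temperature.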
Cycloheximide cs = counter-screen for Shiga toxin inhibitors: cycloheximide protein synthesis inhibition | 300,000 compounds, 12% hits | cell reporter, cycloheximide protein synthesis inhibition counterscreen | max response, %; in the data active = max response mostly above about 13%, no sharp cut-off; inactive = mostly below about 14%; also: read at 38.3 µM for the half of the compounds with a filed dose; 0% is about no effect
HCV inhibitor = HCV inhibition | Huh7.5.1 HCVcc-Cre infection, luciferase reporter, 44 h | 340,000 compounds, 3.4% hits | Potency, µM (titrated, usually from 41.8 µM), without a hit: at the top dose activity change, negative = inhibition, usual class: inhibitors; also: potency is read from the fitted curve at half-maximal effect; % is scaled to controls: 0 for no effect and ±100 for the full control effect
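Seed cells (1,000/well) for 4 h; treat with compound and infect with HCVcc-Cre, moi about 0.5. Incubate 44 h, then detect luciferase activity.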
Pf growth 96h = inhibits malaria parasite growth, 96 h. P. falciparum luciferase reporter growth, 96 h. Potency, µM (titrated, usually from 28.7 µM), inactives show top-dose activity change, negative = inhibition, usual class: inhibitors. 320,000 compounds, 6.9% hits; also: potency is read from the fitted curve at half-maximal effect; % is scaled to controls: 0 for no effect and ±100 for the full control effect
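Delayed-death screen, second-generation endpoint: infected erythrocytes, 2% hematocrit, 0.05% parasitemia final; 96 hours at 37 C, 5% CO2; luciferase detection reagent; luminescence decrease equals reduced growth.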
The depositor's hits bear a star; i = inactive; ? = inconclusive; · = not tested or not shown; ! = a repeat was not active; [ ] = dose if it differs, or a comment. Unless noted, calls follow the shape of the dose curve; as a rule, active = well fitted curve in the direction sought with a large enough effect; inconclusive = small, poorly fitted or top-dose-only effect, or another doubt; inactive = no such curve, though single readings can be large; an effect the other way counts as inactive or inconclusive.

SMILES | Pf growth 48h | Shiga toxin inh | AMA1 RON2 block | Cycloheximide cs | HCV inhibitor | Pf growth 96h
Cc1cccc(Nc2cc(=O)n(C)c(=O)n2C)c1 | · | · | 4% | · | · | ·
CCN1CCN(c2ncc(C(=O)Nc3cc(Cl)ccc3OC)c3ccccc23)CC1 | ? | -9 | ? | -5 | ? | 19%
Cc1nc(-c2cccc(Cl)c2)n[nH]1 | 40% | 104* | -6% | 23* | -1% | 15%
O=C(c1ccc(Cl)s1)N1CCc2ccccc21 | 170% | 82* | 5% | 36* | 1% | ·
Cc1ccc(S(=O)(=O)Cn2nnnc2C(CC(C)C)N2CCN(C(=O)c3ccco3)CC2)cc1 (centres undefined) | 12µM* | -14 | 4%[11.6 µM] | -6 | 15% | 1.7µM*
CSc1nc(SCC(N)=O)c2c3c(sc2n1)CN(C)CC3 | 3.3µM* | -12 | -15% | 1 | -8% | 0.59µM*
CCN(/C(N)=N/c1nc(C)cc(C)n1)c1ccccc1 | 9% | 20 | 69% | 13* | 6% | -4%
C[C@H]1CN([C@@H](C)CO)C(=O)CCCn2nncc2CO[C@H]1CN(C)C(=O)Nc1cccc(Oc2ccccn2)c1 | · | · | 16% | · | · | ·
Cc1occc1C(=O)NC1CCCc2ccccc21 (centres undefined) | 13µM* | 17 | -9% | 10 | 20% | 6%
NC(=O)C1(N2CCCCC2)CCN(C(=O)c2cc(COc3c(F)cccc3F)on2)CC1 | · | · | 5% | · | · | ·
CCOC(=O)C1CCCN(C(=O)c2cc(-c3ccc(C)cc3)on2)C1 (centres undefined) | 83% | 113* | 19% | 58* | -19% | -96%
COCCNC(=O)C(C)OC(=O)C1=Cc2ccccc2OC1 (centres undefined) | 16% | 18 | 7% | 15* | 1% | ?
O=C(N/N=C/c1cn(-c2ccccc2)nc1-c1cccs1)c1ccncc1 | 1% | 50* | 16% | 32* | ? | ?
CNC(C)C#Cc1ccc2sc3cccc(OC)c3c(=O)c2c1 (centres undefined) | ? | 19* | 0% | 12* | ? | ?
Cc1ccc(C(=O)Nc2sc3c(c2C(=O)O)CCCC3)o1 | 24% | 68* | -14% | 52* | ? | 22%
CCn1ncc(S(=O)(=O)Nc2cc(Cl)ccc2C)c1C | 29% | 2 | 2% | -1 | 9% | ?
OC(c1ccccc1)(c1nc(-c2cc(F)cc(F)c2)cs1)C(F)(F)F (centres undefined) | · | · | -3% | · | · | ·
O=C(NC1CC1)c1sc2cc(Cl)ccc2c1Cl | 55% | · | 11% | · | ? | 64%
CCOc1ccc(C(c2nnnn2C(C)(C)C)N2CCN(C(=O)c3ccco3)CC2)cc1 (centres undefined) | ? | 20 | -10% | -2 | 7% | -20%
Cc1ncc(CO)c(/C=N/NC(=S)Nc2ccc(Cl)c(Cl)c2)c1O | ? | 6 | 27% | -3 | 14µM* | ?
COc1ccc(C(=O)/C(=C\c2ccco2)N2C=CC=CC2=C(C#N)C#N)cc1 | ? | -5 | -5% | -1 | 11µM* | ?
CCn1c(SCC(=O)c2ccc(Cl)cc2)nnc1-c1ccoc1C | ? | 17* | -7% | 33* | ? | 15µM*
O=C(O)c1ccccc1C=NN=C1c2ccccc2-c2ccccc21 | · | · | -9% | · | 9% | ·
COc1ccc(C2(CNC(=O)c3ccccc3[N+](=O)[O-])CCOCC2)cc1 | 17% | -6 | -21% | 12 | 15% | 45%
Cc1ccc(NC(=O)COc2coc(CN3CCc4ccccc43)cc2=O)c(C)c1 | ? | · | -15% | · | ? | -18%
SMILES | Pf growth 48h | Shiga toxin inh | AMA1 RON2 block | Cycloheximide cs | HCV inhibitor | Pf growth 96h
Fc1cccc(Cl)c1-c1nnc2ccc3ccccc3n12 | 2% | 35* | -11% | 37* | 10µM* | -53%[5.75 µM]
Cc1cc(C)c2nc(N3CCC(C(=O)NCCCN4CC(C)CC(C)C4)CC3)sc2c1 (centres undefined) | 72% | -9 | 4% | -2 | ? | 11%
N=c1oc2ccc(Br)cc2cc1C(=O)NCc1ccccc1 | -7% | -2 | -3% | 0 | · | ?
CCN(CC)c1ccc(/C=N/Nc2nc3ccccc3[nH]2)cc1 | 1.9µM* | 110* | 12% | 37* | 13µM* | 2.6µM*
CCn1c2ccc(F)cc2c2nnc(SCCN3CCCCC3)nc21 | ? | -3 | 3% | 1 | 14µM* | ?
CCCCc1nnc(NC(=O)c2ccc3[nH]c(=O)c(=O)[nH]c3c2)s1 | 5% | -2 | 4% | -1 | 18% | 14%
Cc1cccc(NS(=O)(=O)c2ccc(C)c(C(=O)NCc3ccncc3)c2)c1 | -22% | · | -7% | · | -27% | 2%
COc1ccc(C(=O)NCCc2c[nH]c3ccccc23)cc1OC | -15% | 2 | 1% | -3 | ? | ?
COCCn1c(N)c(N(Cc2ccccc2)C(=O)COc2ccc(F)cc2Cl)c(=O)[nH]c1=O | 9% | · | 4% | · | -6% | 2%
O=C(N/N=C/c1ccc([N+](=O)[O-])o1)c1ccc2c(c1)OCO2 | ? | 9 | 5% | 9 | ? | ?
O=c1c2c([nH]c3ccccc13)CCCC2 | 1.9µM* | -3 | 6% | 14 | -2% | 1.9µM*
CN1CCN(CC(=O)Nc2nc(-c3c[nH]c4ccccc34)cs2)CC1 | ? | 62* | -6% | 22* | ? | ?
COCCNC(=S)N1CCN(Cc2ccc3c(c2)OCO3)CC1 | -2% | -9 | 1% | -2 | 8% | ?
COc1ccc(C2CC(=O)C(C(c3ccc(O)cc3)C3C(=O)CC(c4ccc(OC)cc4)CC3=O)C(=O)C2)cc1 (centres undefined) | ? | 21 | · | -2 | · | ?
O=C(Nc1ccccc1C(F)(F)F)c1cc2ncc(CCCl)cn2n1 | ? | 77* | 29% | 23* | ? | ?
O=C1c2ccccc2C(Nc2ccc(S(=O)(=O)N3CCCCCC3)cc2)N1c1ccccn1 (centres undefined) | · | -4 | 0% | -8 | -5% | -25%
Cc1nc(NC(=O)c2ccc(Cl)cc2)nc2cc3c(cc12)OCO3 | 18% | 14 | -1% | -4 | 6% | 19%
CCCNC(=O)C1(S(=O)(=O)c2ccccc2)CC=CC1 | ? | 28 | -6% | -1 | 10% | 23%
Cn1c(=O)[nH]c(=O)c2c1nc(SCC(=O)Nc1ccccc1)n2Cc1ccccc1 | 12µM* | -4 | -11% | 8 | 11µM* | 9.3µM*
CCc1sc(C(=O)Nc2ccc(F)cc2C)cc1C | 0% | 74* | -7% | 15* | -6% | 26%
